In the supplement of paper PMC6555819:

Columns and labels:
Test in all cases: PBM binding z-score (relative to random genomic background probes); higher = stronger binding; sequences stand for … in GC…GCGATTGACAGCGTAGAATGAAGG
[1] = test system: RARb homodimer (NR concentration 270 nM)
Summary of the method: (§1)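 Binding buffer was PBS pH 7.4 with 2% milk, 0.02% Triton X-100, 1 mM DTT, 0.2 mg/mL BSA and 0.4 mg/ml salmon testes DNA. In it, ligand-free nuclear receptor dimers were incubated 1 h on custom Agilent 4×180K protein-binding microarrays carrying double-stranded probes. Antibodies against each partner (one per run) detected binding, and z-scores were calculated against random background probes after regression normalization of scanned fluorescence.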

[2] = test system: RARg:RXRa (NR concentration 270 nM, RXRa partner concentration 90 nM)
Summary of the method: as §1

[3] = test system: RARg homodimer (NR concentration 270 nM)
Summary of the method: as §1

[4] = test system: RXRa DBDmut IVT, anti-RXR (DBD mutation: RXRa K156A/R161A, NR concentration 90 nM)
Summary of the method: as §1

[5] = test system: RXRa homodimer (NR concentration 180 nM)
Summary of the method: as §1

[6] = test system: THRa:RXRa (NR concentration 90 nM, RXRa partner concentration 90 nM)
Summary of the method: as §1

[7] = test system: THRa homodimer (NR concentration 90 nM)
Summary of the method: as §1

[8] = test system: VDR homodimer (NR concentration 270 nM)
Summary of the method: as §1

Sequence | PBM binding z-score [1] | PBM binding z-score [2] | PBM binding z-score [3] | PBM binding z-score [4] | PBM binding z-score [5] | PBM binding z-score [6] | PBM binding z-score [7] | PBM binding z-score [8]
TTACCAAGGTGAAGGTCGTTCATCCCTCTGTAGA | 2.21 | 1.63 | 1.5 | 0.548 | 1.75 | 2.62 | 1.08 | 1.1
TCTTGTAGATCAGCAGGTTAAGACAGCTGGCCAA | 0.0345 | 0.0307 | -0.276 | 0.415 | 0.431 | 0.272 | -0.416 | -0.184
TCTGCTAGCTCAACGATGGTCAGCTAATCTGCTA | -0.694 | -0.391 | -0.546 | 0.109 | -0.436 | -0.558 | -1.1 | -0.902
AGAACGAGGGCACGCTGAGTTGATTGCAGAGTAG | 1.13 | 1.93 | 2.38 | 1.87 | 1.27 | 1.86 | -0.121 | 2.17
TCGCGTAGGTTACCAATGGGGCATTCAGCTTTCT | 0.809 | 1.42 | 0.306 | 0.302 | 0.572 | 0.107 | -0.509 | -0.338
TAACCTAGGTCAGATCGGGCCAGTATACGCTATA | 2.52 | 3.36 | 3.68 | 0.17 | 1.94 | 4.19 | 0.384 | 0.367
CAAACTAGGTCACCGGAAGGGCAAAGTCCGCATG | 4.57 | 6.48 | 5.56 | 1.21 | 3.68 | 3.42 | 1.7 | 1.33
TCATATAGGTAAAAGGTGAAGGTCGGTGTGGTAA | 2.64 | 2.21 | 1.23 | 1.73 | 3.05 | 1.94 | 1.05 | 0.941
AGAACGACGGCAATGAGTTGATAGCACGGGTGGC | -0.961 | -0.245 | -0.185 | -0.402 | 0.0598 | -0.626 | -1.12 | -0.0582
ACTTACCGGTCAACGAGGTTATAGCACGCGTATA | 2.92 | 3.45 | 3.85 | 1.25 | 2.27 | 2.69 | 1.21 | 2.26
TTACCAAGGTGAGCTGAGGTCGGTGATCCAACTC | 1.46 | 0.608 | 0.586 | -0.659 | 0.505 | 4.31 | 1.25 | 0.0612
TATACAGGGCCAAAGGCCAGAGTACGAATGTCGA | 1.12 | 1.16 | 1.47 | -0.775 | 0.74 | -0.149 | -0.814 | 0.291
CTCGAAAGGTCGGTTGAGGTGAGTATCCGGATAA | 2.38 | 2.82 | 2.94 | 0.858 | 2.31 | 5.01 | 1.34 | 0.136
TCTTGTAGATCAACAGGACGTTAAGAAAGATCGA | -0.694 | 0.531 | 0.151 | 0.714 | 0.45 | 0.0444 | -0.626 | -0.395
CGTCCAAGGTCAGAAGGTCAGTGAAAGCGACGTG | 5.32 | 7.13 | 6.77 | 2.87 | 5.71 | 4.12 | 1.8 | 2.18
CGTCCAAGGTCAGCAGGTTAGTGAAAGCGACGTG | 4 | 5.37 | 6.05 | 2.64 | 4.17 | 3.57 | 2.06 | 1.76
GCTTACGGGTCAAAGGATATAGCATGAATAGAAT | 2.26 | 4.62 | 3.96 | 1.92 | 5.17 | 2.22 | -0.222 | 0.703
TCTTGTAGAACAAAGGTTAAGAAAGCCGAAGCCT | 1.45 | 1.55 | 0.851 | 0.724 | 2.32 | 1.05 | -0.79 | -0.438
CAAACTAGGACAAGAGGTCAAAGTCCGCTTCCCG | 4.38 | 5.63 | 4.63 | 2.33 | 6.3 | 3.92 | 1.89 | 4.42
CCTTACGGGTCACTGACAGGTTTTAGCATTTGGA | 3.06 | 4.89 | 4.41 | 1.81 | 4.92 | 2.53 | 0.0377 | 1.01
TGAATGAGGTTATAGGATCAGGGAACGTTGCAAA | 0.349 | 1.53 | 0.884 | 0.852 | 2.42 | 2.12 | 0.489 | 0.329
TCATATAGGTAATACAGGTTAAAGTCGGCATCTA | 0.936 | 0.979 | 0.696 | 2.04 | 1.63 | 1.35 | 0.204 | 0.629
ATCTCTAGGTAAAGTTCGGTGAAAGATCGATAGA | 0.59 | 0.582 | 0.694 | 0.694 | 0.31 | 1.1 | 0.351 | 0.916
CCTAGCAGGCCAATCTGGGTCACGCAAGGCTTGA | 2.43 | 1.86 | 1.9 | -0.504 | 1.69 | 3.99 | 0.767 | -0.0889
CCTAGCAGGCCAATCTGGGTCACTCAGGGCTTGA | 2.15 | 0.923 | 1.06 | 0.0967 | 0.498 | 3.58 | 0.158 | -0.303
CTACCAAGGTGAACACGGTCGTTGATTACTATTC | 1.24 | 0.852 | 0.843 | 0.773 | 0.777 | 2.07 | 0.961 | 0.015

Sequence | PBM binding z-score [1] | PBM binding z-score [2] | PBM binding z-score [3] | PBM binding z-score [4] | PBM binding z-score [5] | PBM binding z-score [6] | PBM binding z-score [7] | PBM binding z-score [8]
CCTACTCGGCCATCAGGTCATTGATATCAACGTT | 3.21 | 2.43 | 2.51 | 1.21 | 1.33 | 3.16 | 3.66 | 2.42
TCGAGTAGGTCACCAATGGGGCATTCAGCTTTCT | 3.59 | 5.11 | 4.61 | 0.972 | 3.44 | 2.42 | -0.0324 | 0.0095
ATCTCTAGGTAAAAGGTCAGTGAATCCCGAGGAT | 4.43 | 4.54 | 4.74 | 0.227 | 4.83 | 3.34 | 0.855 | 0.867
GATACAGGGTCAGCTAGAGGCCAGAGTATGGAAA | 3.39 | 6.67 | 4.67 | 1.4 | 4.36 | 3.08 | 0.503 | 0.622
CCAAGTAGGTTATGGGGCATTCAGGCAACGGTGA | 0.93 | 0.634 | 0.608 | 0.0857 | 0.733 | 0.508 | -0.0137 | 0.318
TAGCCTAGGTCATTGGCCAGTATACCACGCGAAC | 2.76 | 3.66 | 3.92 | 1.68 | 3.22 | 2.66 | 0.992 | 1.26
TCAGACAGGTCAAGGTAACTCAGGTACGCAGTCG | 3.61 | 4.57 | 4.8 | 2.07 | 4.44 | 3.33 | 1.49 | 0.989
CTACCAGGGTGAACAAGGTCGTTGATTACTATTC | 1.69 | 1.59 | 0.976 | 0.927 | 1.85 | 3.28 | 1.27 | 2.42
ACTATTAGTTGAATTAGGGCAACCGATACGACGC | 0.778 | 0.551 | 0.997 | 0.675 | 0.283 | 1.54 | 0.513 | 0.497
CCTAGCAGCCCAATCTGGGTCACTCAAGGCTTGA | 1.77 | 0.615 | 0.301 | -0.241 | 0.56 | 2.28 | 0.424 | -0.324
ACTCGGAGGACACAGGTCAGAGCTACGCCAGTGA | 2.78 | 2.68 | 3.12 | 0.823 | 2.09 | 2.57 | 0.77 | 0.0264
GCTCTTAGTTGAAAGGGCAACCGAATGATTCTCG | 1.96 | 1.34 | 1.31 | 0.899 | 1.18 | 0.622 | -0.289 | 0.164
TAGCCTAGGTCAGATCCGGCCAGTATACGCTATA | 2.26 | 2.41 | 3.5 | -0.288 | 1.41 | 3.4 | 0.0339 | -0.271
GCTATTAGTTGAAAGGGCAACGGAATGATTCTCG | 1.94 | 1.36 | 1.26 | 0.668 | 1.2 | 0.463 | -0.221 | 0.0426
ACTAGCAGGCAAAGGGTCACTCAAGATTAGTCCG | 3.87 | 3.98 | 3.89 | 0.88 | 4.31 | 2.58 | 0.198 | 1.57
CGAACTAGGTCATTGACAGGACAGTGCATAGTAA | 2.87 | 4.65 | 4.3 | 2.22 | 2.43 | 2.85 | 0.816 | 1.86
CTCGAAAGGTCGTGCTCAGGTGAGTATCCCAAAC | 2.88 | 5.08 | 3.47 | 2.02 | 4.66 | 4.05 | 1.22 | 0.742
CGTCCAAGGTCAATGCTAGGTCCGTGAAAGCATT | 3.83 | 5.71 | 5.7 | 3.67 | 4.55 | 3.82 | 2.12 | 2.96
ATCGAAAGGTCGAAGGTGAGTATTCCCACCCGAA | 2.4 | 4.36 | 3.76 | 1.17 | 5.41 | 2.13 | 0.00651 | 0.282
CCTACTGGGCCATTCAGAGGTCATTGAACATATG | 4.05 | 4.74 | 3.46 | 1.03 | 4.17 | 3.33 | 1.65 | 4.01
AAAGACAGGTGAGTGAAGGTAACTCAGCTGGACG | 0.159 | 0.293 | 0.488 | -0.545 | 0.374 | 1.86 | -0.204 | -0.128
ATCTCTAGGTAACAAGTTCAGTCAAAGAGAGGAC | 1.92 | 1.45 | 1.43 | 1.09 | 0.866 | 1.62 | 1.12 | 2.65
CCTGCTAGGTCATGGTCAGCTAGTCTACAGTATG | 3.22 | 4.05 | 4.82 | 1.84 | 2.76 | 3.03 | 1.25 | 0.287
ATTTGTAGGTTAAGGGTCATTCAGGTTGGTTCGC | 3.97 | 5.34 | 4.15 | 2.49 | 6.91 | 3.76 | 2.55 | 5.33
CGTCCAAGGTCAGAGAGGTGAGTGAATGCCGAGT | 3.85 | 4.7 | 5.44 | 3.06 | 3.79 | 3.81 | 2.28 | 2.26
ATATGTAGGTGAGCTGGGGTCATTCAGACTAGGC | 3.97 | 4.01 | 2.84 | 1.57 | 5.56 | 5.14 | 3.37 | 4.43
